STK33 inh = STK33 kinase inhibitors, primary screen, biochemical, luminescence, ADP-Glo, MBP substrate. Serine/threonine-protein kinase 33 (Homo sapiens), Q9BYT3. inhibition, % at 12.5 µM. actives 0.44% (n = 27,000); in the data active = inhibition above about 20%; inconclusive = no clear call, values can overlap the other calls
Target sequence (Q9BYT3 whole entry, looked up): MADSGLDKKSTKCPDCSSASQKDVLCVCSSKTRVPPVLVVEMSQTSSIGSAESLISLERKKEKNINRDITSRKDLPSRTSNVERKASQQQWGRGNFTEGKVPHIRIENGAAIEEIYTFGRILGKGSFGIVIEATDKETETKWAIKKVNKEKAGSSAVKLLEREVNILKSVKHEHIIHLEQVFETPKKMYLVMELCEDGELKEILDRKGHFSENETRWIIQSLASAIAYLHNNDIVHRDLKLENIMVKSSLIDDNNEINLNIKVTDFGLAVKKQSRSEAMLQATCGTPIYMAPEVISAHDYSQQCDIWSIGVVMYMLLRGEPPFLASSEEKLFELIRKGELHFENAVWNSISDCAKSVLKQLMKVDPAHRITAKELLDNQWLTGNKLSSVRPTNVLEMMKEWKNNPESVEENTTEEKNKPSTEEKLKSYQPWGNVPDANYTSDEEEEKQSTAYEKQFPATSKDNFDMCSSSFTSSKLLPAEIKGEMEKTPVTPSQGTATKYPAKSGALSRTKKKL
PD-1 reverse act = activators reversing PD-1 mediated T-cell inhibition, primary screen, luminescence, primary human CD4 T cells, PD-L1 beads | 29,000 tested, under 10 active | CellTiter-Glo 96 h | activation, % (test concentration not listed); call rule not given here
NOMO-1 viab = NOMO-1 AML cell viability reduction, primary screen, STK33 inhibitor project, CellTiter-Glo luminescence | NOMO-1 AML viability, 72 h | inhibition, % (test concentration not listed) | actives 7.5% (n = 37,000) | AID 2330, 2010; in the data active = inhibition above about 80%; inconclusive = no clear call, values can overlap the other calls
Numbers stand for hits; i = inactive; ? = inconclusive; nt = no result shown. The entries come from a sample that favours hits as a whole.

SMILES | STK33 inh | PD-1 reverse act | NOMO-1 viab
C[C@H]1CN([C@@H](C)CO)C(=O)Cc2cc(NC(=O)Nc3ccc4c(c3)OCO4)ccc2O[C@H]1CN(C)Cc1ccc(Cl)c(Cl)c1 | i | i | 113.4
O=C(c1ccc(F)cc1)n1nc(-c2ccc(Cl)cc2)nc1NCc1ccco1 | i | i | 104.0
CCCCCCCCC#CC#C/C=C/CCCC(=O)O | i | nt | nt
O=C(Cn1cnc2ccccc2c1=O)Nc1ccc(Cl)c(Cl)c1 | i | i | i
C[C@@H]1CN([C@H](C)CO)C(=O)c2cc(NC(=O)Cc3cn(C)c4ccccc34)ccc2O[C@H]1CN(C)Cc1ccc(-c2ccccc2)cc1 | nt | i | 96
CCCCC[C@@H](O)CC(=O)CCc1ccc(O)c(OC)c1 | i | i | i
O=C(CCCCCN1C(=O)c2cccc3cccc(c23)C1=O)NO | i | i | 97
Cc1cc(C)c(NC(=O)C(C)N(c2ccccc2)S(C)(=O)=O)c(C)c1 (stereo unspecified) | i | i | i
O=C(COc1ccc2ccccc2c1Br)Nc1ccccc1C(=O)N1CCCCC1 | i | i | i
CN(Cc1nc(-c2ccccc2)no1)S(=O)(=O)c1ccc(Br)cc1 | i | nt | i
Cc1noc(C)c1S(=O)(=O)Nc1ccc2c(c1)C(=O)N([C@@H](C)CO)C[C@@H](C)[C@@H](CN(C)Cc1ccc(C(=O)Nc3ccccc3N)cc1)O2 | nt | i | 107.5
COc1ccc(CN(C)C[C@H]2Oc3ccc(NC(=O)Nc4ccc(OC)cc4)cc3C(=O)N([C@@H](C)CO)C[C@H]2C)cc1 | i | i | i
C[C@@H]1CCCCO[C@H](CN(C)Cc2ccc(Cl)c(Cl)c2)[C@@H](C)CN([C@H](C)CO)C(=O)c2cc(NS(=O)(=O)c3ccc(F)cc3)ccc2O1 | i | i | i
Cc1ccc(SC(=O)c2c(C)noc2COc2ccccc2)cc1 | i | i | i
CC(=O)Nc1cccc(NC(=O)CSc2ccccc2[N+](=O)[O-])c1 | i | i | i
COc1cc2ncnc(Nc3ccc(OCc4ccccc4)cc3)c2cc1OC | i | i | i
C[C@H]1CN([C@@H](C)CO)C(=O)Cc2cc(NC(=O)Nc3ccccc3)ccc2O[C@H]1CN(C)Cc1ccc(-c2ccccc2)cc1 | i | i | i
CS(=O)(=O)N(CC(=O)Nc1ccccc1-c1ccccc1)c1ccc2c(c1)OCCO2 | i | i | i
O=C(CC(NC1CC1)C(=O)O)c1ccc(Cl)cc1 (stereo unspecified) | i | i | i
C[C@@H]1CN([C@H](C)CO)C(=O)Cc2cc(NS(=O)(=O)c3ccc(F)cc3)ccc2O[C@@H]1CN(C)Cc1ccc(Oc2ccccc2)cc1 | i | i | 114.7
CC1(C)CC(=O)c2c(SCCOC(=O)c3ccccc3Cl)sc(C#N)c2C1 | nt | i | i
N#Cc1cc2c(nc1SCC(=O)Nc1ccccc1C(F)(F)F)CCC2 | i | i | i
C[C@@H]1CN([C@H](C)CO)C(=O)c2cccc(NC(=O)Nc3ccc(C(F)(F)F)cc3)c2O[C@H]1CN(C)C(=O)Nc1ccccc1 | nt | i | 93.3
CCOC(=O)c1sc(SCc2ccccc2)c2c1-c1sccc1N(C)S2(=O)=O | nt | i | i
COc1cc(-c2cc(OC)c(C)cc2OC)c(OC)cc1C | nt | i | i
SMILES | STK33 inh | PD-1 reverse act | NOMO-1 viab
C[C@H](CO)N1C[C@H](C)[C@H](CN(C)Cc2ccc(C(=O)Nc3ccccc3N)cc2)Oc2c(NC(=O)c3ccncc3)cccc2C1=O | nt | i | i
C[C@H](CO)N1C[C@H](C)[C@H](CN(C)Cc2ccc(C(=O)O)cc2)Oc2c(NC(=O)c3cnccn3)cccc2C1=O | nt | i | i
Cc1sc2nc3c4ccccc4c(NCC4CCCO4)nn3c(=O)c2c1C (stereo unspecified) | nt | i | 87
C=CCSc1ncc2c(=S)[nH]c(=S)[nH]c2n1 | nt | i | i
C[C@@H]1CN([C@@H](C)CO)C(=O)c2cccc(NC(=O)Nc3ccc(C(F)(F)F)cc3)c2O[C@@H]1CN(C)Cc1ccc2c(c1)OCO2 | nt | i | 106
CNS(=O)(=O)c1ccc(C(F)(F)F)cc1S(=O)c1ccccc1C(=O)O (stereo unspecified) | nt | i | i
CCCCC(=O)/C=C/n1c(=S)oc2ccccc21 | nt | i | 133
CC(C)NC(=O)Nc1cccc2c1O[C@@H](CN(C)Cc1ccc(C(=O)Nc3ccccc3N)cc1)[C@@H](C)CN([C@@H](C)CO)C2=O | nt | i | 141
CC1CCN(C(=O)c2cc(Cl)ccc2Cl)CC1 | i | i | i
CCOC(=O)C1=C(C)Nc2ncnn2C1c1ccco1 (stereo unspecified) | i | i | i
C[C@H](CO)N1C[C@H](C)[C@@H](CN(C)C(=O)Nc2ccc(C(F)(F)F)cc2)Oc2ccc(NC(=O)Nc3ccc(F)cc3)cc2C1=O | i | i | i
O=C(O)CSc1nnc2n(CCc3ccccc3)c(=O)c3c4c(sc3n12)CCCC4 | i | nt | i
Cc1noc(C)c1S(=O)(=O)Nc1ccc2c(c1)C(=O)N([C@H](C)CO)C[C@H](C)[C@H](CN(C)Cc1ccc(C(=O)Nc3ccccc3N)cc1)O2 | nt | i | 108.3
C[C@@H]1CN([C@@H](C)CO)C(=O)Cc2cc(NC(=O)CCC(F)(F)F)ccc2O[C@@H]1CN(C)Cc1ccc(C(=O)Nc2ccccc2N)cc1 | nt | i | 91
COc1ccccc1OCC(=O)Nc1cccc(-c2nnc(-c3ccccc3)o2)c1 | i | i | i
Cc1ccc(-c2cc(C)nc(SCC(=O)Nc3ccc(C)c(C)c3)n2)cc1 | i | nt | i
COc1ccc(/C=C/C(=O)CC(=O)/C=C/c2cccc(O)c2OC)cc1O | 123 | nt | 115
C[C@H]1CN([C@@H](C)CO)C(=O)Cc2cc(NC(=O)NC3CCCCC3)ccc2O[C@H]1CN(C)Cc1ccc(C(F)(F)F)cc1 | i | nt | i
CC(C)=CCc1cc2c(cc1O)O[C@H]1c3ccc(O)c(O)c3OC[C@@H]21 | i | i | 105
COc1cc2ncnc(Nc3ccc(Cl)cc3F)c2cc1OC | 26 | i | ?
N#Cc1c(-c2ccccc2Cl)cc(C2CC2)nc1N | nt | i | i
COc1ccc(NC(=O)Nc2cccc3c2O[C@H](CN(C)Cc2ccc(C(=O)Nc4ccccc4N)cc2)[C@@H](C)CN([C@@H](C)CO)C3=O)cc1 | nt | i | 128
Nc1c(C(=O)c2ccc(Cl)cc2)oc2nc(-c3ccco3)cc(-c3cccs3)c12 | nt | i | i
CCC(=O)Nc1ccc(Cl)c(NC(=O)COc2cccc3ccccc23)c1 | i | nt | i
O=Cc1c2[nH]c3ccccc3c2cc2[nH]c3ccccc3c12 | i | nt | i
Cc1cc(C)nc(NS(=O)(=O)c2ccc(-n3c(-c4ccc5ccccc5n4)n[nH]c3=S)cc2)n1 | ? | i | i

Screens: PubChem BioAssay, Broad Institute
